Cycloheximide cs = Cycloheximide Counterscreen for Small Molecule Inhibitors of Shiga Toxin; cell reporter, cycloheximide protein synthesis inhibition counterscreen; max response, %; 12% of 300,000 active; in the data active = max response mostly above about 13%, no sharp cut-off; inactive = mostly below about 14%; note: read at 38.3 µM for the half of the compounds with a filed dose; 0% is about no effect
LmPK inh = qHTS Assay for Inhibitors of Leishmania Mexicana Pyruvate Kinase (LmPK) | purified LmPK, Kinase-Glo ATP luminescence, 1 h | Q27686 | AID 1721, 2009 | 0.37% of 290,000 active | Potency, µM (titrated, usually from 57.5 µM), inactives show at the highest dose activity change, negative = inhibition, actives largely listed as inhibitors; active = well fitted curve in the direction sought with a large enough effect; an effect the other way counts as inactive or inconclusive; note: potency is the fitted concentration of half-maximal effect; % is set by controls: 0 for no effect and ±100 for the full control effect
Target sequence (Q27686 whole entry, looked up): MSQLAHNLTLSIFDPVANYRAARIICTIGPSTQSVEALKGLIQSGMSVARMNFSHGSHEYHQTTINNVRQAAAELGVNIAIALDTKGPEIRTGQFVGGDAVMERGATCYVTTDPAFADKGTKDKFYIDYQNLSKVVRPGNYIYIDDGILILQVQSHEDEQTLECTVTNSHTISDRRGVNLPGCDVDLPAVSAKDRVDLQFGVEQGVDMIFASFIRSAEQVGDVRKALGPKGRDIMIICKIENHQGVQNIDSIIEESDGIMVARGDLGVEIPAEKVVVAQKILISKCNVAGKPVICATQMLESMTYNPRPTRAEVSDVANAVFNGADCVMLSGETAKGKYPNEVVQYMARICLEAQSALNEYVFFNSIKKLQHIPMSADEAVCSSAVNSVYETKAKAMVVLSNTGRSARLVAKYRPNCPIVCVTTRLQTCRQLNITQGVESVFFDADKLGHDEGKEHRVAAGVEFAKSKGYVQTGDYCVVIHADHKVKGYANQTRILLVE
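ATP generated from ADP (0.1 mM) and PEP (0.5 mM) by 0.1 nM LmPK over 1 h at room temperature (pH 7.2 imidazole buffer) was detected by coupled luciferase luminescence. Values were normalized to uninhibited and no-enzyme wells.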
SARS PLpro yeast = qHTS of Yeast-based Assay for SARS-CoV PLP. Potency, µM (top dose mostly 32.9 µM), for the others: top-dose activity, positive = growth rescue, hits mostly activators. S. cerevisiae expressing SARS-CoV PLpro, growth rescue. 0.19% of 330,000 active; note: potency is the fitted concentration of half-maximal effect; 0% is about no effect; nearly all actives have a fitted effect of over 55% in size
Shiga inhibitor = A qHTS for Small Molecule Inhibitors of Shiga Toxin. Vero cells, Shiga toxin protein synthesis inhibition reporter. inhibition, % at 38.7 µM. 9.2% of 290,000 active; in the data active = inhibition mostly above about 28%, no sharp cut-off; inactive = mostly below about 43%; note: 0% is about no effect
Tb PYK inh = qHTS of Trypanosoma Brucei Inhibitors. TbPYK enzyme, Kinase-Glo Plus ATP luminescence, 45 min. Potency, µM (titrated, usually from 76.8 µM), for inactives: at the highest dose activity, negative = inhibition, usual class: inhibitors. 0.12% of 410,000 active. AID 624173, 2012; active = well fitted curve in the direction sought with a large enough effect; an effect the other way counts as inactive or inconclusive; note: potency is the fitted concentration of half-maximal effect; % is set by controls: 0 for no effect and ±100 for the full control effect; nearly all actives have a fitted effect of over 50% in size
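Glycolytic pyruvate kinase of T. brucei was incubated with substrate, test compound and 130 uM ADP for 45 minutes at room temperature. Luminescent Kinase-Glo Plus signal was measured after 10 minutes.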
NS1 inh = qHTS Assay for Inhibitors of Influenza NS1 Protein Function; Potency, µM (top dose mostly 46.1 µM), inactives show at the highest dose activity, positive = more growth; 0.4% of 270,000 active; AID 2326, 2010; note: potency is the fitted concentration of half-maximal effect; actives are rising curves; nearly all actives have a fitted effect of over 50% in size
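Read-out: OD600 growth recovery of NS1-expressing budding yeast. Cells grown overnight at 30C in -URA glucose medium, washed, resuspended and diluted 1:100 in 2% galactose assay medium, pH 6.0. Same strain lacking NS1 served as positive control.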
Starred values were filed as active, the others as inactive; ? = inconclusive; nt = no result shown; + = active, no number. The sample as a whole holds a higher share of hits than the screen did. Unless noted, calls come from the whole dose curve.

SMILES	Cycloheximide cs	LmPK inh	SARS PLpro yeast	Shiga inhibitor	Tb PYK inh	NS1 inh
Cc1nnc(NC(=O)CSCc2cc(=O)c3cc(Cl)ccc3[nH]2)s1	nt	nt	nt	nt	-0.2%	nt
Cc1ccc(C(=O)NC(=S)NNC(=O)c2ccccc2O)cc1	19.4*	2.6%	3.7%	54.1*	-8.2%	-44.8%
O=C(NCc1cccs1)c1ccc2c(c1)sc1nc(-c3ccccc3)cn12	nt	nt	nt	nt	2.8%	nt
COC(=O)c1ccc(C(=O)OC)c(NC(=O)/C=C/C(=O)O)c1	10.9*	12.7%	-0.2%	31.0	-7.4%	10.2%
CCc1ccc(O)c(N=Cc2cccc(C)c2O)c1	26.7*	-4.6%	-10.8%	46.7	-5.8%	-3.9%
O=C(NC(=S)Nc1ccc(F)cc1)C1CCCCC1	23.3*	-10.6%	6.5%	89.3*	0.1%	12.0%
Cc1c(C#N)c(O)n(CCO)c(=O)c1N=Nc1ccc(S(N)(=O)=O)cc1	1.6	-1.6%	3.3%	-4.2	-13.4%	nt
O=C(NCCc1c[nH]c2ccccc12)Nc1ccccc1C(F)(F)F	nt	nt	nt	nt	0.3%	nt
Cc1cccn2c(N)c(-c3ccccc3)nc12	20.4*	?	-0.7%	25.8	-4.4%	-12.7%
Clc1ccc(-c2csc(N3CCOCC3)n2)cc1	47.2*	2.3%	1.3%	56.4*	-11.6%	nt
CSC1=NC2(CCN(C(=O)NC3CCCCC3)CC2)N=C1c1ccc(C)c(C)c1	nt	nt	nt	nt	-2.6%	nt
CC(C)c1ccc(NC(=O)COc2ccc(C3SCCS3)cc2)cc1	-3.8	8.5%	-1.9%	18.3	-2.9%	0.3%
Cc1cc(C)c(S(=O)(=O)Nc2ccc(N(C)C)cc2)c(C)c1-n1cnnn1	42.9*	0.0%	-2.1%	75.9*	-6.8%	-42.9%
O=C(COC(=O)c1ccc2c(c1)OCCO2)NCCC1=CCCCC1	23.2*	2.9%	2.2%	99.9*	6.4%	-18.3%
Cc1ccc(Cn2cc(-c3ccccc3)nn2)cc1	56.8*	-2.0%	-6.7%	86.2*	-3.0%	-40.1%
O=NN(CCCl)C(=O)NC1CCCCC1	nt	nt	nt	nt	-6.7%	nt
CC(=O)Nc1ccc(S(=O)(=O)Nc2cc(-c3cn4ccccc4n3)ccc2C)cc1	nt	nt	nt	nt	2.7%	nt
CC(C)c1nccn1Cc1ccc(Cl)cc1Cl	nt	nt	nt	nt	nt	-2.8%
O=S(=O)(CCN1CCCCC1)CCS(=O)(=O)CCN1CCCCC1	nt	nt	nt	nt	5.8%	nt
Cc1ccc2c(CN3CCC(C)CC3)cc(=O)oc2c1	53.2*	-0.1%	-7.1%	151.5*	0.8%	-2.0%
CC(C)C[C@H](NC(=O)[C@H](Cc1ccccc1)NC(=O)c1cnccn1)B(O)O	nt	nt	nt	nt	0.0%	nt
CC(=O)Nc1ccc(NCc2ccc(C)s2)cc1	20.5*	0.0%	-1.2%	49.6*	-4.5%	8.0%
N#CS.N=C=S.N=C=S.[Cu].[NH2-].[NH2-].[NH2-].[NH2-].c1ccc2ncccc2c1	nt	nt	nt	nt	nt	1.0%
COc1ccc(-c2nnc(N(C)C(=O)C3CCCO3)s2)cc1 (configuration not stated)	26.0*	-0.1%	-11.2%	+	-16.9%	-1.9%
Cc1occc1-c1nnc(SCC(=O)c2ccc(F)cc2)o1	37.4*	-0.9%	-0.6%	147.3*	4.1%	-2.8%
O=C(NCC1CCCN1S(=O)(=O)c1cccs1)C(=O)Nc1ccc(F)cc1 (configuration not stated)	nt	nt	-1.7%	nt	-10.9%	nt
S=C(NCCc1ccccc1)Nc1ccc(Nc2ccccc2)cc1	-2.1	8.1%	-3.5%	9.3	-4.3%	-31.0%
Cc1cc2nn(-c3ccc(Cl)cc3)nc2cc1N	50.5*	-3.2%	5.0%	113.4*	-4.8%	9.1%
N/C(=N\OC(=O)c1ccco1)c1ccccn1	44.0*	12.6µM*	-2.1%	94.6*	?	-4.3%
C/C(=N\NC(=O)c1ccccc1)c1cccc(Br)c1	48.4*	-8.5%	-1.3%	124.4*	-15.1%	nt

High-throughput results from PubChem.
